Experimental findings from PubChem BioAssay (Tox21) are described below.

Assay [1] in a line: qHTS assay to identify small molecule antagonists of the peroxisome proliferator-activated receptor delta (PPARd) signaling pathway - cell viability counter screen (AID 743213). Also: nearly all actives have a fitted effect of over 50% in size. In outline:
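HEK293H PPARd UAS-bla cells, 5 h pre-incubation, compound + L165041 300 nM final, 17 h 37 C; B/G FRET substrate 2 h RT; then CellTiter-Glo 30 min RT, luminescence.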
For orientation: qHTS replaces the single test concentration by a dilution series.

Assay [2] can be described thus: qHTS assay to identify small molecule antagonists of the farnesoid-X-receptor (FXR) signaling pathway - cell viability counter screen (AID 743221; active = well fitted cell-killing curve with a large enough effect in the repeat runs, not every such curve was filed as active; also: nearly all actives have a fitted effect of over 50% in size). Summed up: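 Multiplexed counter screen: viability of FXR-bla HEK 293T cells under agonist stimulation by chenodeoxycholic acid (50 uM, final) and test compound for 16 h at 37 C, measured by CellTiter-Glo luminescence in the reporter wells.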

Assay [3] addresses Vitamin D3 receptor (Homo sapiens) (UniProt P11473). Put plainly: qHTS assay to identify small molecule antagonists of the vitamin D receptor (VDR) signaling pathway (AID 743223; active = well fitted inhibition curve with a large enough effect in the signal ratio in the repeat runs, not every such curve was filed as active; the % refers to the signal ratio). In outline:
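Cells carrying a VDR-driven beta-lactamase reporter (VDR-bla) were co-treated with compound and 3 nM final 1alpha,25-dihydroxyvitamin D3 for 16 h at 37C; reporter activity was measured as FRET substrate fluorescence after 2 h at room temperature.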

A short description of assay [4]: qHTS assay to identify small molecule agonists of the vitamin D receptor (VDR) signaling pathway - cell viability counter screen (AID 743224). Also: series mostly up to about 63 µM; nearly all actives have a fitted effect of over 50% in size. In outline:
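Luminescence from CellTiter-Glo, read after 30 min at room temperature, reports viability of VDR-bla cells treated with compounds for 16 h at 37C in the wells used for the beta-lactamase FRET read.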

A short description of assay [5]: qHTS assay to identify small molecule antagonists of the vitamin D receptor (VDR) signaling pathway - cell viability counter screen (AID 743225). Also: nearly all actives have a fitted effect of over 50% in size. Summed up:
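HEK293T VDR-bla; cpd + 1a,25-(OH)2D3 3 nM final, 16 h 37C/5% CO2; B/G FRET substrate 2 h RT; then CellTiter-Glo 30 min RT, luminescence.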

A short description of assay [6]: qHTS assay to identify small molecule agonists of the NFkB signaling pathway - cell viability counter screen (AID 1159515; calls by dose curve; also: series mostly up to about 61 µM; nearly all actives have a fitted effect of over 55% in size). Summed up:
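Luminescence from CellTiter-Glo (30 min, room temperature) gives viability, measured in the same wells as the beta-lactamase reporter read. Cells were NFkB-bla ME-180, 2,000 per well, treated 5 hr with compounds.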

Assay [7] in a line: qHTS assay to identify small molecule agonists of the endoplasmic reticulum stress response signaling pathway (AID 1159516; active = well fitted activation curve with a large enough effect in the signal ratio in the repeat runs, not every such curve was filed as active; the % refers to the signal ratio). Summed up:
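Read-out is beta-lactamase cleavage of a FRET substrate (405 nm excitation; 460 and 530 nm emissions) in ESRE-bla HeLa cells after a 5 hr compound exposure at 37 C. Substrate incubation ran 2 hr at room temperature.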

A short description of assay [8]: qHTS assay to identify small molecule agonists of the endoplasmic reticulum stress response signaling pathway - cell viability counter screen (AID 1159517; calls by dose curve). In outline: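 ESRE-bla HeLa cells, 1,500 per well, seeded overnight then treated with compounds for 5 hr at 37 C. After the beta-lactamase read, viability in the same wells is measured by CellTiter-Glo luminescence after 30 min at room temperature.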

A short description of assay [9]: qHTS assay to identify small molecule antagonists of the retinoid-related orphan receptor gamma (ROR-gamma) signaling pathway - cell viability counter screen (AID 1159520). Also: nearly all actives have a fitted effect of over 50% in size. In outline:
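Tet-on ROR gamma CHO cells were given compounds for 2 hr, then doxycycline hyclate at 1 uM final, and incubated 16 hr at 37 C. Viability was measured as ATP content by CellTiter-Glo luminescence.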

Assay [10] concerns the target Nuclear receptor ROR-gamma (Homo sapiens) (UniProt P51449). In words: qHTS assay to identify small molecule antagonists of the retinoid-related orphan receptor gamma (ROR-gamma) signaling pathway (AID 1159521). Summed up: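 Cells were plated, rested 4 h at 37 C, exposed to compounds for 2 h, then given 1 uM final doxycycline hyclate to induce RORγ expression. After 16 h, ONE-Glo luminescence from the ROR response element reporter was measured.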

Assay [11] can be described thus: qHTS assay to identify small molecule agonists of the AP-1 signaling pathway - cell viability counter screen (AID 1159525; calls by dose curve; also: nearly all actives have a fitted effect of over 55% in size). Summed up: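 AP-1-bla ME-180 cells in Opti-MEM with 0.5% dialyzed FBS, compound exposure 5 h at 37 C in 15-point titration. Viability read in the same wells as ATP content by CellTiter-Glo luminescence, normalised to tetra-n-octylammonium bromide and DMSO controls.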

Assay [12] is described as follows: qHTS assay to identify small molecule agonists of the AP-1 signaling pathway (AID 1159526; calls by dose curve).
Assay [13] concerns the target Retinoic acid receptor RXR-alpha (Homo sapiens) (UniProt P19793). In words: qHTS assay to identify small molecule agonists of the RXR signaling pathway (AID 1159527; calls by dose curve; also: nearly all actives have a fitted effect of over 35% in size; also: potency is read from the fitted curve at half-maximal effect). In outline: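 Cells plated at 2,000/well, rested 5 hr at 37 C, pin-dosed with DMSO compound solutions, incubated 16 hr, then loaded with B/G FRET substrate for 2 hr at RT before dual-emission fluorescence reading.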

Assay [14] is described as follows: qHTS assay to identify small molecule agonists of the RXR signaling pathway - cell viability counter screen (AID 1159529). In outline:
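Steps: seed RXR-alpha-UAS-bla HEK 293T cells in assay medium containing 2% charcoal-stripped FBS; incubate 5 hr; add compounds in DMSO; incubate 16 hr at 37 C; after the bla read, add CellTiter-Glo and read luminescence at 30 min.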

Assay [15] can be described thus: qHTS assay to identify small molecule antagonists of the retinoid acid receptor (RAR) signaling pathway - cell viability counter screen (AID 1159551). Also: nearly all actives have a fitted effect of over 35% in size. In outline: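 Luminescent ATP quantitation (CellTiter-Glo) gave cell viability in C3RL4 cells exposed to test chemicals for 6 h at 37 C alongside 1 uM final retinol.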
The nature of assay [16]: qHTS assay to identify small molecule antagonists of the retinoic acid receptor (RAR) signaling pathway (AID 1159552; also: nearly all actives have a fitted effect of over 50% in size). Summed up:
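Retinol at 1 uM final stimulated RARE-luciferase expression in C3RL4 cells exposed to test compounds for 6 hr at 37 C. Reduced luminescence, read 30 min after detection reagent, indicated pathway antagonism.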

The target in assay [17] is Peroxisome proliferator-activated receptor delta (Homo sapiens) (UniProt Q03181). In words: qHTS assay to identify small molecule antagonists of the peroxisome proliferator-activated receptor delta (PPARd) signaling pathway (AID 743215; active = well fitted inhibition curve with a large enough effect in the signal ratio in the repeat runs, not every such curve was filed as active; the % refers to the signal ratio;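 also: cells stimulated with agonist L165041 at 300 nM final during compound exposure; series mostly up to about 62 µM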). Summed up: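 Read-out is beta-lactamase FRET fluorescence, measured 2 h after substrate addition at room temperature. Beforehand, UAS-bla HEK293H cells carrying the PPARd reporter were exposed to compounds with L165041 at 300 nM final for 17 h at 37 C.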
Chain of Peroxisome proliferator-activated receptor delta (Homo sapiens) (Q03181 whole entry, looked up): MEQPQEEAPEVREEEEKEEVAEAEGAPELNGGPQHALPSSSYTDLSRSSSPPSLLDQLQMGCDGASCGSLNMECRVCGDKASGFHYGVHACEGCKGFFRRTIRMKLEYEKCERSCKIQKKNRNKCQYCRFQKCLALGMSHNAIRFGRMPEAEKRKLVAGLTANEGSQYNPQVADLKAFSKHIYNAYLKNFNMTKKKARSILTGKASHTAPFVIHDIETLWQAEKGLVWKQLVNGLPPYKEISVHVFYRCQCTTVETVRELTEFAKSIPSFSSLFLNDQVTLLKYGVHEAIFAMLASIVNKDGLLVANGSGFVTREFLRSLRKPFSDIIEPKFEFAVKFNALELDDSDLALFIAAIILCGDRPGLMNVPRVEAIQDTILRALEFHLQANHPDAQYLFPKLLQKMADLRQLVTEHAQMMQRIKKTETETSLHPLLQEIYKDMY

Assay [18] is described as follows: qHTS assay to identify small molecule agonists of the farnesoid-X-receptor (FXR) signaling pathway - cell viability counter screen (AID 743218). Also: nearly all actives have a fitted effect of over 45% in size. In outline: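 HEK 293T FXR-bla cells; 5 h pre-incubation, 16 h compound exposure at 37 C; LiveBLAzer substrate 2 h RT, then CellTiter-Glo 30 min RT, luminescence.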
The target of assay [19] is Bile acid receptor (Homo sapiens) (UniProt Q96RI1). In words: qHTS assay to identify small molecule antagonists of the farnesoid-X-receptor (FXR) signaling pathway (AID 743217; active = well fitted inhibition curve with a large enough effect in the signal ratio in the repeat runs, not every such curve was filed as active; the % refers to the signal ratio). Summed up: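 HEK 293T FXR-UAS-bla, 5000 cells/well; compound + CDCA 50 uM final; 16 h, 37 °C; B/G FRET substrate 2 h RT; fluorescence.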
Chain of Bile acid receptor (Homo sapiens) (Q96RI1 whole entry, looked up): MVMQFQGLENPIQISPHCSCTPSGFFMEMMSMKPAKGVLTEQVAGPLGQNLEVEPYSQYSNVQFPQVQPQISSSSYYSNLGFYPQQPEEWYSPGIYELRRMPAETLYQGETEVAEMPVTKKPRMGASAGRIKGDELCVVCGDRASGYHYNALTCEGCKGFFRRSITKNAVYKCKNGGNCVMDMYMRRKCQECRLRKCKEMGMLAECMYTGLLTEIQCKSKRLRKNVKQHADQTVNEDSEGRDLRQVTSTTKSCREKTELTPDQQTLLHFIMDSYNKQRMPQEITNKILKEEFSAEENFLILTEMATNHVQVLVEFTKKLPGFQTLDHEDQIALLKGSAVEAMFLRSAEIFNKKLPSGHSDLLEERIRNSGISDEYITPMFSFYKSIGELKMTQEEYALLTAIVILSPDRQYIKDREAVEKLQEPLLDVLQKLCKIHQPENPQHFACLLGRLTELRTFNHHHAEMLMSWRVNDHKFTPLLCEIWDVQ
Assay [20] shares this target. In words: qHTS assay to identify small molecule agonists of the farnesoid-X-receptor (FXR) signaling pathway (AID 743220; active = well fitted activation curve with a large enough effect in the signal ratio in the repeat runs, not every such curve was filed as active; the % refers to the signal ratio). Summed up: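 Beta-lactamase reporter under UAS control in GeneBLAzer FXR HEK 293T cells (5000/well) measured with LiveBLAzer FRET substrate after 2 h at room temperature. Compound exposure lasted 16 h at 37C.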

The structures appear in SMILES notation. Several values for one entry are separate records, joined by “and”; a condition that tells them apart may be missing. Equal values may be shown once. Records with an inconclusive call do not appear. A structure can be active in one record and inactive in another. Activity calls are given as the source filed them. Unless noted, calls follow the shape of the dose curve; as a rule, active = well fitted curve in the direction sought with a large enough effect in the repeat runs; inconclusive = weak or mixed curves; inactive = no such curve, though single readings can be large; an effect the other way counts as inactive or inconclusive.

Chain of Vitamin D3 receptor (Homo sapiens) (P11473 whole entry, looked up): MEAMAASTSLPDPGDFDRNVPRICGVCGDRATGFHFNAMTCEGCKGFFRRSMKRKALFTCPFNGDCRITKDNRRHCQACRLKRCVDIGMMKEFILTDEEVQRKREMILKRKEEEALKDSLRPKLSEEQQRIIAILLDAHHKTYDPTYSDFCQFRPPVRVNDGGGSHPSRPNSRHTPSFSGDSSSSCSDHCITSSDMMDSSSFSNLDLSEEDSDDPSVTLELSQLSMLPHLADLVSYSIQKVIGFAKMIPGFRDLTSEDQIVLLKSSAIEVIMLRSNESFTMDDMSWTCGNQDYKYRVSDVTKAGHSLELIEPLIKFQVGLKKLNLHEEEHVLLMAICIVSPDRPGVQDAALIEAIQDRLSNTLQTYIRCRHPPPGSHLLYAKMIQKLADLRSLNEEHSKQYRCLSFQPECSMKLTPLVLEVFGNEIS
Chain of Retinoic acid receptor RXR-alpha (Homo sapiens) (P19793 whole entry, looked up): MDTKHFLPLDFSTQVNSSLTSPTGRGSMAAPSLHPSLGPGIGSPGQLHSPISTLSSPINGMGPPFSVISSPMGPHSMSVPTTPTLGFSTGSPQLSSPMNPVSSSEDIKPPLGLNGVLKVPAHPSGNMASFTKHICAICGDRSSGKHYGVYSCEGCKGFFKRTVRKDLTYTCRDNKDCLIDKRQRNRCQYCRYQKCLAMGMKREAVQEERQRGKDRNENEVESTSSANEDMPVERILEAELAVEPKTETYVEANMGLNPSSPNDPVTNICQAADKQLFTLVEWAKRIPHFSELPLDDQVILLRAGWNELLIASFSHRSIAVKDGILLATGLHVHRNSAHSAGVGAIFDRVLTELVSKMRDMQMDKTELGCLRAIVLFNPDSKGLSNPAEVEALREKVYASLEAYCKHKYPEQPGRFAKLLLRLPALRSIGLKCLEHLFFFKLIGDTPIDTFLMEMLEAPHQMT

As to `O=C(O)CCl`, the Potency entry in [1], in assay [2], in assay [3], in assay [4], in assay [5] and in assay [6] was “inactive” throughout. The Potency result in [8], in assay [9], in assay [10], in assay [11], in [12] and in [13] was “inactive” each time. The Potency entry in assay [14], in [15] and in assay [16] was “inactive” throughout. In addition, the result in assay [7] was inactive.

As to `COP(=O)(OC)OC=C(Cl)Cl`, the Potency result in [1], in assay [18], in assay [2], in assay [4], in [5] and in [6] was “inactive” in each case. Also, the Potency entry in [8], in [9], in [10], in assay [12], in [13] and in assay [14] was “inactive” in each case. In [15], the Potency entry is “inactive”. Besides, the compound was called inactive in assay [17] and in assay [7].

As to `COCC(=O)N(c1c(C)cccc1C)C(C)C(=O)OC` (stereo not given), the Potency result in assay [1], in assay [19], in [2], in assay [3], in assay [4] and in assay [5] was “inactive” throughout. Besides, the Potency result in [6], in assay [8], in assay [9], in assay [10], in assay [11] and in assay [12] was “inactive” throughout. The Potency result in [13], in [14], in [15] and in [16] was “inactive” throughout. Besides, the compound was classed as inactive in assay [17], in assay [20] and in assay [7].

For the compound `COc1ccc(N)cc1`, the Potency result in assay [1], in [18], in [2], in [4], in [5] and in assay [6] was “inactive” throughout. Also, the Potency entry in assay [8], in assay [9], in assay [10], in assay [12], in assay [13] and in [14] was “inactive” in each case. Moreover, the Potency result in assay [15] is “inactive”. Moreover, the result in assay [17] and in assay [7] was inactive.

`O=P1(N(CCCl)CCCl)NCCCO1` (stereo not given): the Potency result in [1], in [19], in assay [2], in [3], in [4] and in [5] was “inactive” throughout. In addition, the Potency result in assay [6], in [8], in [9], in [10], in [12] and in [13] was “inactive” each time. Also, the Potency entry in assay [14] and in [15] was “inactive” each time. Also, the result in assay [17], in assay [20] and in assay [7] was inactive.

`O=C(O)C(Cl)(Cl)Cl`: the Potency result in assay [1], in assay [18], in [2], in assay [3], in [4] and in [5] was “inactive” in each case. Besides, the Potency entry in assay [6], in [8], in [9], in assay [10], in [12] and in assay [13] was “inactive” each time. The Potency result in assay [14], in assay [15] and in [16] was “inactive” in each case. Also, the compound was called inactive in assay [17] and in [7].

For the compound `O=C(O)C(Cl)Cl`, the Potency entry in assay [1], in [18], in assay [2], in assay [4], in assay [5] and in assay [6] was “inactive” throughout. In addition, the Potency entry in assay [8], in [9], in assay [10], in assay [11], in assay [12] and in [14] was “inactive” each time. Also, the Potency entry in [15] is “inactive”. The compound was classed as inactive in [17] and in assay [7]. For the same compound, the Potency entry in assay [13] was “inactive and 3.09 µM (active)”.

As for `CC[N+](CC)(CC)CC`, the Potency entry in assay [1], in [2], in [3], in assay [4], in assay [5] and in assay [6] was “inactive” in each case. The Potency result in [8], in assay [9], in assay [10], in [11], in assay [12] and in assay [13] was “inactive” in each case. For the same compound, the Potency result in assay [14] and in [15] was “inactive” each time. The compound was called inactive in assay [7].
